In the library only some 7.6% were active in any assay of this set; here they are far more common.
Giardia killer = Giardia lamblia killing | Giardia lamblia trophozoite viability | activity change, % at 7.66 µM, hits read low | 340,000 tested, 0.15% active; in the data active means activity change below about -80%; inconclusive means between about -30% and that limit;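 further: parasites exposed to compound for two days anaerobically before the ATP read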
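Trophozoites 100 cells/well + cpd; 48 hrs, 37 deg C, anaerobic. ATPLite 1-Step added, 15-30 min RT, luminescence read (ATP-based viability).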
VP16 counter = inhibits Gal4-VP16 luciferase reporter, ROR gamma counter-screen. Drosophila S2 Gal4-VP16 UAS-luciferase, luminescence, 20 h. Potency, µM (highest dose often 53.6 µM), actives largely listed as inhibitors. 310,000 tested, 3.5% active;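 further: Gal4-VP16 expression switched on by copper sulfate through the metallothionein promoter; nearly all actives have a fitted effect of over 50% in size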
RORg inh = inhibitors of mouse ROR gamma transcriptional activity. P51450. Drosophila S2 Gal4-RORgamma UAS-luciferase reporter, 20 h. Potency, µM (top dose mostly 53.6 µM), actives largely listed as inhibitors. 310,000 tested, 5.4% active; further: nearly all actives have a fitted effect of over 60% in size
Target sequence (P51450 whole entry, looked up, the tested form may be a part): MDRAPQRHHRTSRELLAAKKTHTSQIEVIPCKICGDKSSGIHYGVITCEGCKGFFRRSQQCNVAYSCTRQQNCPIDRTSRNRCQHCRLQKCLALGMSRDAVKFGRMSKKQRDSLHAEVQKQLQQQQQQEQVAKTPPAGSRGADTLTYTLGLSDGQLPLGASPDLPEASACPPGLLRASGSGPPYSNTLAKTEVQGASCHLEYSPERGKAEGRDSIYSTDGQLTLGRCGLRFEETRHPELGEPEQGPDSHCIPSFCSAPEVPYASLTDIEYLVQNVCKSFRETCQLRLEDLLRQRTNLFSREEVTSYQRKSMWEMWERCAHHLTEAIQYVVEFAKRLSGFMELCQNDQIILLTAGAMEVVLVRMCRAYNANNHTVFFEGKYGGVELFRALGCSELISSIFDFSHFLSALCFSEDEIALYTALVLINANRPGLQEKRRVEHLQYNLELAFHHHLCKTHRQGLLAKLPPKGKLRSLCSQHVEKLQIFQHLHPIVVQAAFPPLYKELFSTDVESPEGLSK
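Read-out: Photinus luciferase luminescence; inhibitors lower reporter signal. Insect Schneider cells with Gal4-ROR gamma fusion under metallothionein promoter, UAS reporter; 700 uM final copper sulfate induction, 20 hr, ambient temperature.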
p53 reactivation = mutant p53 re-activation in reporter cells | 320,000 tested, 0.063% active | Potency, µM (series often up to 92.2 µM), actives largely listed as activators | H1299 p53-A138V BP100-luciferase reporter, luminescence, 24 h; further: nearly all actives have a fitted effect of over 45% in size
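p53-null H1299 cells stably carrying temperature-sensitive p53-A138V and a BP100-luciferase reporter were pinned with compounds (4-point, 1:5 series) and held 24 hrs at 37 deg C. Luminescence was read 10 min after detection reagent.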
BRCA1 expr act = activators of BRCA1 expression | 380,000 tested, 1.1% active | Potency, µM (top dose mostly 46.1 µM), usual class: activators | MCF7-BRCA1-FFLuc reporter, luminescence, 48 h; response scale: scaled: vehicle 0%, 10 µM genistein 100%; further: nearly all actives have a fitted effect of over 80% in size
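First, MCF7-BRCA1-FFLuc cells (2000/well) attach for 2 h; next, compounds are pin-added and incubated 48 h at 37 °C; finally, luciferase reagent is added and luminescence read after 15 min.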
ELG1 DNA repair = blocks ELG1-dependent DNA repair in HEK293T cells | HEK293T ELG1-luciferase reporter, luminescence, 16 h; DNA damage induced by 5-fluorouridine | Potency, µM (series often up to 46.1 µM), hits mostly inhibitors | 330,000 tested, 2.3% active; further: nearly all actives have a fitted effect of over 55% in size
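DMSO vehicle served as the neutral condition. Each well held 2,000 cells given 5-fluorouridine plus compound; after 16 hr at 37 °C/5% CO2, ONE-Glo was added and luciferase measured 30 min later.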
A number is an active result; n = inactive; u = inconclusive; x = not tested or not shown; [ ] = remark or other dose. Unless noted, the call rests on the fitted dose curve; in most records, active means well fitted curve in the direction sought with a large enough effect; inconclusive means small, poorly fitted or top-dose-only effect, or another doubt; inactive means no such curve, though single readings can be large; an effect the other way counts as inactive or inconclusive.

SMILES | Giardia killer | VP16 counter | RORg inh | p53 reactivation | BRCA1 expr act | ELG1 DNA repair
COc1ccc(C(=O)Cn2c(C(=O)/C=C/c3ccccc3)nc3ccccc32)cc1 | n | u | 3.98µM | n | n | u
O=C(Nc1ccc(S(=O)(=O)N2CCc3ccccc32)cc1)c1ccco1 | n | n | u | n | n | 21µM
Cc1cc(N2CCC(C(=O)Nc3ccc(F)cc3C)CC2)n2nc(C)c(-c3ccc(Cl)cc3)c2n1 | x | x | x | x | n | x
CCOC(=O)c1cc(-c2ccc(OC)cc2)nc2c1c(C)nn2CCC(N)=S | n | u | 4.5µM | n | n | 12µM
CCN(C(=O)CSc1nnc(-c2ccncc2)n1-c1ccccc1)C1CCS(=O)(=O)C1 (stereo not drawn) | n | n | n | n | n | n
CC(C)OCCCNC(=O)c1ccc2c(c1)ncn2C1CCCC1 | n | n | n | n | 11µM | u
C=CCOC(=O)C(C#N)c1nc2ccccc2nc1N1CCN(Cc2ccc3c(c2)OCO3)CC1 (stereo not drawn) | n | n | n | n | n | 16.4µM
Cc1cccc(C)c1NC(=S)N/N=C/c1ccc(C(=O)O)cc1 | n | n | n | n | n | n
Cc1ccccc1OCc1nc2ccccc2c(=O)n1/N=C/c1cn[nH]c1-c1ccc(Br)cc1 | n | u | u | n | n | 6.51µM
Cc1ccc(-n2c(C)n[nH]c2=S)cc1 | n | u | 11µM | n | n | n
Cc1ccc(-n2ncc(N(C)C)c(Cl)c2=O)cc1 | n | u | 11.2µM | n | n | u
COc1cccc(/C=N/NC(=O)c2ccc(=O)n(C)c2)c1O | n | 3.16µM | 0.631µM | n | n | u
c1csc(-c2ccc(N3CCOCC3)nn2)c1 | u | 11.2µM | u | n | n | u
C=CCNC(=S)Nc1ccc(N(C)C)cc1 | n | u | 11.2µM | n | n | u
COc1ccc(CNC(=O)C(c2ccco2)N(Cc2ccccc2)C(=O)Cc2cccs2)cc1 (stereo not drawn) | n | n | u | n | n | 18µM
O=C1CC(NCCc2ccccc2)C(=O)N1CCc1ccccc1 (stereo not drawn) | n | n | n | n | n | n
COc1ccc(/C=C/C(=O)NC(=S)N2CCN(c3ccccn3)CC2)cc1OC | n | 11µM | 3.2µM | n | n | n
COC(=O)CC1C(=O)NCCN1C(=S)NC(=O)C(c1ccccc1)c1ccccc1 (stereo not drawn) | n | 15.8µM | 10µM | n | n | n
CN(Cc1ccc(-n2cccn2)cc1)C(=O)c1cnn2c1NC(c1ccco1)CC2C(F)(F)F (stereo not drawn) | n | n | n | n | n | 10µM
Cc1ccc2nc(-c3ccccn3)cc(C(=O)NCCc3ccc(F)cc3)c2c1 | n | n | 10µM | n | n | n
CS(=O)(=O)N1CCC(C(=O)Nc2ccc(F)cc2F)CC1 | n | n | n | n | n | u
CN(C)c1ncc2nc(-c3ccccc3)c(=O)n(C3CC3)c2n1 | x | n | n | x | x | x
CCC1CCCCN1C(=O)c1cc(-c2ccc(Cl)c(Cl)c2)on1 (stereo not drawn) | n | u | n | u | 11µM | u
O=C(Nc1ccc2c(c1)OCCO2)Nc1ccc2c(c1)OCO2 | u | u | u | n | n | u
COC(=O)[C@@H]1C[C@]2(OC(=O)c3ccccc3)C=CC(=O)C[C@@H]2N1C(=O)OCc1ccccc1 | n | u | u | n | n | 15µM
SMILES | Giardia killer | VP16 counter | RORg inh | p53 reactivation | BRCA1 expr act | ELG1 DNA repair
Cc1ccccc1NC(=S)Nc1ccccc1 | n | u | u | x | n | n
O=C(CCc1ccc(S(=O)(=O)N2CCOCC2)cc1)Nc1ccc2c(c1)OCCO2 | n | n | n | n | n | n
CC(C)C/C=C1\CCc2c([nH]c3ccccc23)C1=O | n | u | n | n | 8.9µM | u
COc1ccc(-n2cc(-c3ccccc3)[n+]3c2CCCCC3)cc1 | n | u | n | n | n | u
CCn1c2c(c(=N)c3c1CCC3)CCCC2 | n | n | n | n | n | u
O=C(N/N=C/C=C/c1ccco1)c1cccc([N+](=O)[O-])c1 | n | 10µM | 5.01µM | n | n | n
Cc1ccccc1NC(=O)c1nc[nH]c1C(=O)NCc1ccccc1 | n | 5µM | 2.8µM | n | n | u
Cc1cc(C)nc(N=Nc2c(O)n(Cc3ccc(Cl)cc3)c3ccccc23)n1 | n | 3.55µM | 5.62µM | n | n | 23.1µM
CC(NC(=O)Cc1ccccc1F)c1ccc(F)cc1 (stereo not drawn) | n | n | n | n | n | n
COc1ccc([N+](=O)[O-])cc1/C=N/NC(=O)CNC(=O)c1cccc(F)c1 | n | u | 10µM | n | n | n
O=C(Nc1ccc(F)c(Cl)c1)C1CCN(c2ncnc3c2nc2n3CCCCC2)CC1 | n | n | n | n | n | 7.3µM
COC(=O)c1ccc(COc2ccc(C(=O)c3ccccc3)cc2)o1 | n | n | n | n | n | n
CCOC(=O)c1cnc(-n2nc(C)cc2C)nc1NCCO | n | n | u | n | n | n
O=C(Nc1ccc2c(c1)C(=O)OC2)c1ccc(C(F)(F)F)cc1 | n | n | n | n | n | n
O=C(Cc1ccc2c(c1)OCO2)NN=Cc1ccc([N+](=O)[O-])o1 | -102.4 | x | x | n | n | 16.4µM
CC(C)Cn1c(N)c(C(=O)CSc2ncccn2)c(=O)n(C)c1=O | n | x | x | n | n | n
O=C(N/N=C/C(c1ccccc1)c1ccccc1)c1ccccc1F | n | n | n | n | n | n
Cc1ccc(/C=N/NC(=O)c2nnn(-c3nonc3N)c2C(C)C)o1 | n | n | u | n | n | n
COc1ccc(CNC(=O)CCS(=O)(=O)c2cc3c4c(c2)CCN4C(=O)CC3)cc1OC | x | x | x | x | n | x
COc1cc(NC(=S)Nc2ncccc2C)cc(OC)c1OC | n | n[10 µM] | 12.6µM | n | n | n
CN(c1ccccc1)c1nc(N)c([N+](=O)[O-])c(NCc2ccccc2)n1 | n | n | n | n | n | n
Cc1nc2sccn2c(=O)c1S(=O)(=O)Nc1ccc(N2CCN(S(C)(=O)=O)CC2)cc1 | n | n | n | n | n | 9.2µM
Cc1ccc2nc(N/N=C\c3ccc([N+](=O)[O-])o3)nc(-c3ccccc3)c2c1 | -99 | n | 10µM | n | n | 21µM
CNc1nnc(-c2ccc(N(C)C)cc2)s1 | u | 8.9µM | u | n | n | u
Cn1c2ccccc2c2cc(/C=N/NC(=O)c3ccc(N)cc3)ccc21 | n | n | n | n | n | u
COc1cccc(CNC(=O)COC(=O)c2ccc(-c3ccc(O)cc3)cc2)c1 | x | x | x | x | n | x
CNCC(=O)Nc1ccc(OC(F)(F)F)cc1 | u | n | n | n | n | n
CCOc1ccccc1NC(=S)NC(=O)C1CCCCC1 | n | 6.31µM | 5.62µM | n | n | n
Cc1cccc(/C=N/NC(=O)c2cccc([N+](=O)[O-])c2)n1 | n | n | n | n | n | u
Cc1ccc(N2C(=O)[C@@H]3[C@H](C2=O)C2CCCN2[C@@H]3C(=O)c2ccccc2)cc1 (stereo partly drawn) | n | u | 6.31µM | n | n | u

Screening data: PubChem, National Center for Advancing Translational Sciences (NCATS)
